From PubChem BioAssay AID651821 (The Scripps Research Institute Molecular Screening Center, 2012)
In all, about 370,000 compounds went through this assay and about 4,700 (1.3%) were called active. Only a selection was taken, and actives are over-represented in it overall. Values without a mark were called inactive.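 The calls were made as follows: active = inhibition above the plate cutoff, the mean of all test compounds on that plate plus 3 SD (cut at about 35% in these data); inactive = the rest.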

Experiment: binders of r(CAG) RNA repeats, primary screen, biochemical, fluorescence (AID 651821);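 also: 0% = DMSO alone and 100% = 100 µM mitoxantrone as full dye displacement; higher means more dye released from RNA so lower well fluorescence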
Conditions: r(CAG) RNA repeat, TO-PRO-1 dye displacement fluorescence; at 3 µM; active compounds read high

| Compound | inhibition |
| --- | --- |
| CN(c1ccccc1)S(=O)(=O)c1ccc(C(=O)NCc2cccnc2)cc1 | 2.25% |
| O=C(NCc1ccccc1)[C@H]1CCCN1C(=O)[C@H]1CCCN1C(=O)N1CCOCC1 | -0.04% |
| Cc1ccc(S(=O)(=O)N[C@H](CO)C(C)C)cc1 | 2.22% |
| O=[N+]([O-])c1cc(Br)c(O)c(/C=N/Nc2nc3ccccc3s2)c1 | 64.1% (active) |
| CC[C@@H](CCC(=O)N(c1ccccc1)c1ccccc1)C1CC1 | 1.63% |
| Cc1ccc(S(=O)(=O)NCCCn2ccnc2)cc1C(=O)NC(C)C | -1.64% |
| C[C@@H]1CN([C@H](C)CO)S(=O)(=O)c2ccc(C#C[C@@H](C)O)cc2O[C@@H]1CN(C)Cc1ccc(-c2ccccc2)cc1 | 4.36% |
| N#CCC[C@H]1CC[C@]2(CCCN(Cc3ccc(Cl)cc3)C2)O1 | 1.52% |
| Nc1[nH]c(/C=C2/CCCCC2n2[nH]c(=O)n(-c3ccccc3)c2=O)c(Cc2ccccc2)[n+]1Cc1ccccc1 (stereo not drawn) | 8.51% |
| C/C(=N/OC(=O)c1ccc(Br)cc1)c1ccc(C)cc1 | -2.66% |
| O=C(NC(=S)Nc1ccc(S(=O)(=O)Nc2ncccn2)cc1)c1cccc(Br)c1 | 5.78% |
| COc1cc(C(=S)NC2CCCCC2)ccc1O | 4.7% |
| CC(CCN1CCC(C(O)(c2ccccc2)c2ccccc2)CC1)Oc1ccc(Cl)cc1 (stereo not drawn) | 1.34% |
| O=C(c1c[nH]c2ccccc12)N1CCC(Oc2cccnc2)CC1 | 0.25% |
| O=C(Nc1nncs1)c1ccccc1NS(=O)(=O)c1cccs1 | 36.4% (active) |
| Cc1c(C(=O)CN2CCOCC2)[nH]c2ccccc12 | 1.32% |
| CCOC(=O)C1=CC[C@@H](c2ccccc2)N(S(=O)(=O)c2ccc(C)cc2)[C@H]1c1cccc(OC)c1 | 7.08% |
| COc1ccc(-c2ccc3c(n2)CCCN3S(=O)(=O)c2ccc(C)cc2)cc1 | 4.71% |
| CC(=O)Nc1ccc(OC[C@@H](O)CN2CCC(C(O)(c3ccccc3)c3ccccc3)CC2)cc1 | -1% |
| O=C1/C(=C/c2ccc(F)cc2)SC(=S)N1NS(=O)(=O)c1ccccc1 | 55.7% (active) |
| CCOC(=O)[C@]12CCCCC/C=C\1N(Cc1ccc(OC)cc1)C(=O)[C@H]2CC(=O)NCc1ccc(C)o1 | 3.94% |
| O=C(NCC1COc2ccccc2O1)c1ccc(NC(=O)c2cc(F)ccc2F)cc1 (stereo not drawn) | 4.71% |
| CCCS(=O)(=O)Nc1c(C(=O)O)[nH]c2ccccc12 | 0.99% |
| CC(=O)c1cc(-c2ccc3ccccc3c2)c(=O)n2c1CCC2 | 5.03% |

| Compound | inhibition |
| --- | --- |
| Cc1ccccc1S(=O)(=O)NC(=O)C1(C)CCN1C(=O)C1(c2ccc(Cl)cc2)CC1 (stereo not drawn) | 33.6% |
| Cc1ccc(Cn2cc(COC(=O)N(C)Cc3ccccc3)nn2)cc1 | 0.63% |
| O=C(COC(=O)c1ccc2ncsc2c1)Nc1ccc(Cl)cc1 | 7.21% |
| C=CCN1C(=O)[C@H](CC(=O)NCCCN2CCCC2=O)[C@@]2(C(=O)OCC)CCCC=C12 | 1.48% |
| CC(=O)N(c1ccc2oc(=O)sc2c1)S(=O)(=O)c1ccc(C)cc1 | 42.4% (active) |
| COc1ccc2[nH]c3c(C)c4cc[n+](C)cc4c(C)c3c2c1 | 39.2% (active) |
| CC1(C(=O)NS(=O)(=O)c2ccccc2)CCN1C(=O)C/C=C/c1ccccc1 (stereo not drawn) | 7.12% |
| Cc1ccc(C(=O)COC(=O)c2cccc(N3C(=O)c4c(C)nc5ccccc5c4C3=O)c2)cc1C | 8.76% |
| O=C(O)c1ccccc1-c1ccccc1C(=O)Nc1ccccc1Br | 1.52% |
| COc1ccc2c(c1)N(C)/C(=C1/SC(=S)N(NC(C)=O)C1=O)S2 | 5.15% |
| COc1ccc(S(=O)(=O)NC(=O)C2(C)CCN2C(=O)c2ccccc2CCc2ccccc2)cc1 (stereo not drawn) | 43.4% (active) |
| CCOC(=O)[C@@]12CN(C(=O)OC(C)(C)C)CC=C1N(Cc1ccc(OC)cc1)C(=O)[C@H]2CC(=O)NCc1ccc(OC)c(OC)c1 | 1.18% |
| O=S(=O)(Nc1ccc(OC(F)(F)F)cc1)c1cccc2nonc12 | 3.85% |
| C[C@H](C(=O)N(C)c1ccccc1)[C@@H](O)c1ccc(Cl)cc1 | -1.76% |
| Cc1ccc(OCc2nnc(SC/C=C/c3ccccc3)n2Cc2ccco2)cc1 | 5.16% |
| O=C1c2cccc3cccc(c23)C(=O)N1CCCCCc1n[nH]c(=S)o1 | 38.4% (active) |
| COc1ccccc1C(=O)CSc1nnc(-c2ccccn2)n1-c1ccccc1 | 5.14% |
| O=C(Nc1cccc(F)c1)c1cc(-c2ccco2)nc2ccccc12 | 35% (active) |
| C=CCN1C(=O)[C@@H](CC(=O)N2CCN(C(=O)c3ccco3)CC2)[C@]2(C(=O)OC)CCCCC=C12 | 7.73% |
| CSc1nsc(NC(=O)Nc2ccccc2)n1 | 38.9% (active) |
| CCN(CC)Cc1c(C(=O)OC)nnn1-c1nonc1N | -2.7% |
| CCOC(=O)/C=C/c1ccccc1O | 0.7% |
| C/C(CC(=O)Nc1cccc(C(F)(F)F)c1)=N\NC(=O)C(=O)NCC(C)C | -2.81% |
| CCc1ccc(NC(=O)CCNS(=O)(=O)c2cccs2)cc1 | -0.02% |

| Compound | inhibition |
| --- | --- |
| O=C(c1cnn(-c2ccc(Cl)cc2)c1)c1ccccc1O | 2.23% |
| COc1ccc(C(=O)OCCN(C)C2CN(Cc3cn(Cc4cccc(C)c4)nn3)S(=O)(=O)C2)cc1OC (stereo not drawn) | 0.03% |
| CC(=O)N1C(=O)/C(=C2\SC(=S)N(NC(=O)c3ccc(O)cc3)C2=O)c2ccccc21 | 14% |
| COC(=O)c1scc(C)c1NC(=O)CSc1ccc(Cl)cc1 | -5.15% |
| Cc1oc2c(C)c3oc(=O)c(CC(=O)N[C@@H](CC(C)C)C(=O)N[C@@H](Cc4ccccc4)C(=O)O)c(C)c3cc2c1C | 15.8% |
| COCc1[nH]nc2c1C(c1ccccc1)N(c1ccccc1)C2=O (stereo not drawn) | -0.7% |
| CCn1c(SCC(=O)Nc2ccc(S(=O)(=O)Nc3onc(C)c3C)cc2)nnc1-c1ccccc1 | 35.5% (active) |
| O=C(CCN1CCCCC1)N=Nc1c(O)[nH]c2ccccc12 | 4.74% |
| O=C(Cc1ccccc1)Nc1ccc(C(=O)Nc2ccccc2C(=O)O)cc1 | 50.2% (active) |
| Cc1sc(NC(=O)c2ccc3ncsc3c2)c(C(N)=O)c1C | 35.7% (active) |
| Cc1cccc(N=Nc2c(O)[nH]c3ccc(F)cc23)c1 | 17.5% |
| COc1ccc(C2CC=C(C(=O)O)C(c3ccccc3F)N2S(=O)(=O)c2ccc(C)cc2)cc1OC (stereo not drawn) | 24.2% |
| O=C(COc1ccccc1Cl)Nn1cnnc1 | 2.37% |
| CCCCC(=O)Nc1nnc(S(=O)(=O)N(C)Cc2ccco2)s1 | 5.48% |
| Cc1ccccc1CN1CCCCC(NC(=O)Nc2ccccc2F)C1=O (stereo not drawn) | 4.44% |
| CC(C)N1CCCCC(NC(=O)c2ccc3ccccc3c2)C1=O (stereo not drawn) | 2.21% |
| Oc1ccc(-c2[nH]ncc2-c2nc3ccccc3s2)c(O)c1 | 34.9% (active) |
| CCCCN1C(=O)C(=O)N(CC(=O)Nc2cccc(C(C)=O)c2)C1=O | 4.35% |
| CCN=C1SC(CC(=O)Nc2ccc(C)cc2)C(=O)N1CC (stereo not drawn) | -2.97% |
| COc1ccccc1C(=O)N1O[C@]23C=C[C@]14C[C@@H](O)CC[C@]4(C)C2CC[C@]1(C)[C@@H]([C@H](C)/C=C/[C@H](C)C(C)C)CC[C@H]13 (stereo partly drawn) | 4.71% |
| COc1ccc(CN2C/C(=C/c3ccccc3)N3C(=O)C[C@@H](c4ccccc4)N=C23)c(OC)c1 | 2.75% |
| COC(=O)c1sccc1NS(=O)(=O)c1ccc(F)cc1F | 1.91% |
| Cc1ccc2nc(-c3ccc(CN4CCC(n5cc(-c6ccccc6)[nH]c5=O)CC4)cc3)c(-c3ccccc3)nc2c1 | 9.33% |
| COCCCNC(=O)C[C@H]1C[C@@]2(C(=O)OC)C(=C[C@H](C(C)(C)C)O[C@@H]2C)N(Cc2ccc3c(c2)OCO3)C1=O | -0.27% |

| Compound | inhibition |
| --- | --- |
| NS(=O)(=O)c1ccc(NC2=CC(c3ccc(F)cc3)N(c3ccc(S(N)(=O)=O)cc3)C2=O)cc1 (stereo not drawn) | 45.7% (active) |
| CCN1C(=O)N[C@@H]2C[C@H](C(=O)N3CCCC3)[C@H](C)[C@H](c3ccccc3)C[C@@H]21 | 1.47% |
| Cc1ccccc1OCC(=O)Nc1nnc(S(=O)(=O)N2CCCC2)s1 | 37.6% (active) |
| O=C1Nc2ccccc2OC1CC(=O)N1CCCCCCC1 (stereo not drawn) | 4.22% |
| CC(=O)c1ccc(NC(=O)c2cc(-c3cccs3)on2)cc1 | -1.84% |
| CCCNC(=O)Nc1ccc2c(c1)C(=O)N(C)[C@H]1CC[C@H](CC(=O)NCC3CCCCC3)O[C@@H]1CO2 | 2.13% |
| COC(=O)c1c(-c2ccc(OC)cc2)c2c(c3c4cc(OC)ccc4n(S(=O)(=O)c4ccc(F)cc4)c13)C(=O)N(C)C2 | 14.1% |
| Cc1ccc(S(=O)(=O)N(C)C)cc1NC(=O)/C=C/c1cccs1 | 0.22% |
| Cc1ccc(NC(=O)CSc2sc3c(O)cc(=O)[nH]c3c2C#N)cc1C | 40.4% (active) |
| Cc1nc(NC(=O)C(C)(C)C)sc1[N+](=O)[O-] | 2.08% |
| COc1cccc(CNCCc2c[nH]c3ccccc23)c1OCc1ccccc1F | 4.43% |
| O=C(NCc1ccc(Cl)cc1)C1CCCN(c2nc3ccccc3o2)C1 (stereo not drawn) | 5.58% |
| O=C(COc1ccccc1)Nc1ccc(C(=O)N2CCCC2)cc1 | -1.86% |
| CCOC(=O)[C@]12CCCC3=C1N(CCC3)C(=O)[C@@H](CC(=O)N1CCSCC1)C2 | -0.18% |
| Cc1c(Cl)c([N+](=O)[O-])nn1Cc1ccc(C(=O)N/N=C\c2cc(Cl)ccc2O)o1 | 7.06% |
| CC(NCc1ccco1)C(=O)N1CCCCC1 (stereo not drawn) | 2.88% |
| COc1cccc(N2CCN(CC(=O)N(C)Cc3ccc(F)cc3)CC2)c1 | -1.77% |
| Cc1ccc(Nc2nc(-c3ccc(O)cc3O)cs2)nc1 | 36.2% (active) |
| NS(=O)(=O)c1ccc(N=Nc2c(O)[nH]c3ccc(Br)cc23)cc1 | 51.6% (active) |
| COC(=O)C[C@@H]1CC[C@H]2[C@@H](COc3ccc(NS(=O)(=O)CC(F)(F)F)cc3C(=O)N2C)O1 | 2.52% |
| Cc1ccc(Cn2cc(CN3[C@@H](C)COc4cc(Br)ccc4S3(=O)=O)nn2)cc1 | 3.68% |
